Publication PMC7862700, “An all-to-all approach to the identification of sequence-specific readers for epigenetic DNA modifications on cytosine”

Tests used:
Experiment in all cases: DAPPL (digital affinity profiling via proximity ligation, sequencing); 10 mM Tris-HCl pH 7.5, 50 mM NaCl, 1 mM DTT, 4% glycerol, room temperature, 30 min; GST-TFs on glutathione beads, 16-mer random dsDNA library, 0.1% formaldehyde crosslink after washing; high values mean tight binding
Conditions in all cases: protein: recombinant; tags: N-terminal GST; dsDNA, one strand shown
ELK1 = target: T1, ELK1 (Homo sapiens, UniProt P19419 1-428)
T1 sequence: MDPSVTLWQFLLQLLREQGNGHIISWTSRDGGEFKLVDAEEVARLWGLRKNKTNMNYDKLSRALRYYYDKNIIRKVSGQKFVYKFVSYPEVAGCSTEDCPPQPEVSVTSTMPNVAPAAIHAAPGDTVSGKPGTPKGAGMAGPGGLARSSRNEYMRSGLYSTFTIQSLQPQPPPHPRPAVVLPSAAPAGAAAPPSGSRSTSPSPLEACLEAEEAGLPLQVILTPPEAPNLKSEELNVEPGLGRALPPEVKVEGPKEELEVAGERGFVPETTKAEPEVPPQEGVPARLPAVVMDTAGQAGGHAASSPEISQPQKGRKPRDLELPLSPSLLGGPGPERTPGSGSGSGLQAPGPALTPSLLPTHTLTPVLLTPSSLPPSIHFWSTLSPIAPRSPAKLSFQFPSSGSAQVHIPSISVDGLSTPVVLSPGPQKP
In short: (§1)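 Human transcription factors fused to GST were expressed in yeast, captured on glutathione beads, given DNA barcodes and pooled with a GST-only negative control. Pools were incubated with 200 nmole of a 16-mer random double-stranded DNA library in Tris/NaCl/DTT/glycerol buffer at room temperature for 30 min. They were then washed, crosslinked with 0.1% formaldehyde, proximity-ligated (BsaI/T4 ligase, 1 h, 37 °C), PCR-amplified and sequenced on an Illumina NextSeq500. Binding signal is each 6-mer's read frequency for a factor divided by its frequency for the GST control.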

GABPA = target: T2, GABPA (Homo sapiens, UniProt Q06546 1-454)
T2 sequence: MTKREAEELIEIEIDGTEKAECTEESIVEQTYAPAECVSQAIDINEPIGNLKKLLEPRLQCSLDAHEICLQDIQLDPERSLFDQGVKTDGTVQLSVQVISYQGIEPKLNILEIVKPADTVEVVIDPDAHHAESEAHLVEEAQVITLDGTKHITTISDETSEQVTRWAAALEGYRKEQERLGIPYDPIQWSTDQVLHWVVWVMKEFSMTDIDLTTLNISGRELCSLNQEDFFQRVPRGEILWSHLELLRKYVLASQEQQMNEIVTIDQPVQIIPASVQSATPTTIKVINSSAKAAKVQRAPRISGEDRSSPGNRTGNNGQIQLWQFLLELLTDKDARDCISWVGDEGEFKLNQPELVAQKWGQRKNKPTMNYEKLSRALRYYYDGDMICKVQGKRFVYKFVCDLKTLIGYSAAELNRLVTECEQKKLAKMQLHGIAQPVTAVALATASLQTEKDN
In short: as §1

EHF = target: T3, EHF (Homo sapiens, UniProt Q9NZC4 1-300)
T3 sequence: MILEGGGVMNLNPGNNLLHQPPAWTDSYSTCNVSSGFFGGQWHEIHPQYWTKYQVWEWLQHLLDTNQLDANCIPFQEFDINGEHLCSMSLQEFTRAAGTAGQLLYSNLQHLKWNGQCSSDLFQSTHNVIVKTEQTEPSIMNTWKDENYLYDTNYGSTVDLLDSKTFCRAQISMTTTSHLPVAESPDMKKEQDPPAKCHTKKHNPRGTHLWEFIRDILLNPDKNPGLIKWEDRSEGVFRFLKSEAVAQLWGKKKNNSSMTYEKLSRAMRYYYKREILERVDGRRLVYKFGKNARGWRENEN
In short: as §1

ELK3 = target: T4, ELK3 (Homo sapiens, UniProt P41970 1-407)
T4 sequence: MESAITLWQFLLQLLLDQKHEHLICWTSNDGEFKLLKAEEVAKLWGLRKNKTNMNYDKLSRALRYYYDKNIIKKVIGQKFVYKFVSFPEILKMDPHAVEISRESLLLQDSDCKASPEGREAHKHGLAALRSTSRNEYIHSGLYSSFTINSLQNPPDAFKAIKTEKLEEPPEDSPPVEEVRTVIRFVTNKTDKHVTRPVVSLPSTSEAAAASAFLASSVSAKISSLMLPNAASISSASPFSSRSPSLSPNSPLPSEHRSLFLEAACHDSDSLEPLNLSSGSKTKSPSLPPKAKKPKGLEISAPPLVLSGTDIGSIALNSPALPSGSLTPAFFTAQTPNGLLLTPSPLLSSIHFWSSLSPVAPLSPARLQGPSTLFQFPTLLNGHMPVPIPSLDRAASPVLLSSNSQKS
In short: as §1

FEV = target: T5, FEV (Homo sapiens, UniProt Q99581 1-238)
T5 sequence: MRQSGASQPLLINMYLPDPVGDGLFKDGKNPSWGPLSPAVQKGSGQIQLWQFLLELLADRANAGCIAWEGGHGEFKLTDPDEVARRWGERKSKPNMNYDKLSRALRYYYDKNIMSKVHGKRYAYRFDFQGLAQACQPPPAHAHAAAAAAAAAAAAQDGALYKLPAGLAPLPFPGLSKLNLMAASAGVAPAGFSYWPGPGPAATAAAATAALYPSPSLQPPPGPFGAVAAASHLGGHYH
In short: as §1

ETV5 = ETV5 (Homo sapiens, UniProt P41161 1-510)
In short: as §1

ELK4 = target: T6, ELK4 (Homo sapiens, UniProt P28324-2 1-405)
T6 sequence: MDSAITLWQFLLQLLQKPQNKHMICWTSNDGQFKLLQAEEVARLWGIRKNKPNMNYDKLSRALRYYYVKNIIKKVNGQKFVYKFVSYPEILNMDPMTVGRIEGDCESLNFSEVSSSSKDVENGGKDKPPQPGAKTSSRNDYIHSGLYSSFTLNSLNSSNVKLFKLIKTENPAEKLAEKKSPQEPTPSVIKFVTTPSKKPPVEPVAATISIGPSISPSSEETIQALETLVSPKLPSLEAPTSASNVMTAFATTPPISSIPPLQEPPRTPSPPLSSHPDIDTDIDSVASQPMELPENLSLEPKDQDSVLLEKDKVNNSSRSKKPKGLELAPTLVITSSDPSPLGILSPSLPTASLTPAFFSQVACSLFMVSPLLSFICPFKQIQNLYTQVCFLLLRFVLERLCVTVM
In short: as §1

ELF3 = target: T7, ELF3 (Homo sapiens, UniProt P78545 1-371)
T7 sequence: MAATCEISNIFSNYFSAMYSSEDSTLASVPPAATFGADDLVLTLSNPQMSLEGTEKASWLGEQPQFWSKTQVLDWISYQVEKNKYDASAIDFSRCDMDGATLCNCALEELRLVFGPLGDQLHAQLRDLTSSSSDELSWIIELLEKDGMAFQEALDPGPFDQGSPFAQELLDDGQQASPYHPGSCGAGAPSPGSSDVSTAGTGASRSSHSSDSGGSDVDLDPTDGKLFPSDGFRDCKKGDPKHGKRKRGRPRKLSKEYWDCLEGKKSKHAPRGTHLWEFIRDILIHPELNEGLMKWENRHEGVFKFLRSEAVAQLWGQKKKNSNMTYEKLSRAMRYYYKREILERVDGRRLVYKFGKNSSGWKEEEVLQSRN
In short: as §1

ETV1 = ETV1 (Homo sapiens, UniProt P50549 1-477)
In short: as §1

ERF = target: T8, ERF (Homo sapiens, UniProt P50548 1-548)
T8 sequence: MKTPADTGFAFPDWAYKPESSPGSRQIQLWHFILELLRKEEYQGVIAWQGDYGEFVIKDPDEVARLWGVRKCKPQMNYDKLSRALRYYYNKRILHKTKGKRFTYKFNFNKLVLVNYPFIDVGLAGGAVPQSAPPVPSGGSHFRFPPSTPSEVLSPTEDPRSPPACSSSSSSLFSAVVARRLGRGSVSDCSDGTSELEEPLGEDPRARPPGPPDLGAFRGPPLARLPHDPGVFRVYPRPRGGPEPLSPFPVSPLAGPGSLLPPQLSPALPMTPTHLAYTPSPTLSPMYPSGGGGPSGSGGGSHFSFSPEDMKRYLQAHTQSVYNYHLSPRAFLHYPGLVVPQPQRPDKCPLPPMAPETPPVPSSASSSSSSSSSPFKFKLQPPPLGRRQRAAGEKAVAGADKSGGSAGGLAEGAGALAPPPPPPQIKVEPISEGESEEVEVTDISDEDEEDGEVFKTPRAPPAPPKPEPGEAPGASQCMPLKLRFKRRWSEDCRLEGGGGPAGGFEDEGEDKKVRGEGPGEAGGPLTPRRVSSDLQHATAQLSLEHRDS
In short: as §1

ETS2 = target: T9, ETS2 (Homo sapiens, UniProt P15036 1-469)
T9 sequence: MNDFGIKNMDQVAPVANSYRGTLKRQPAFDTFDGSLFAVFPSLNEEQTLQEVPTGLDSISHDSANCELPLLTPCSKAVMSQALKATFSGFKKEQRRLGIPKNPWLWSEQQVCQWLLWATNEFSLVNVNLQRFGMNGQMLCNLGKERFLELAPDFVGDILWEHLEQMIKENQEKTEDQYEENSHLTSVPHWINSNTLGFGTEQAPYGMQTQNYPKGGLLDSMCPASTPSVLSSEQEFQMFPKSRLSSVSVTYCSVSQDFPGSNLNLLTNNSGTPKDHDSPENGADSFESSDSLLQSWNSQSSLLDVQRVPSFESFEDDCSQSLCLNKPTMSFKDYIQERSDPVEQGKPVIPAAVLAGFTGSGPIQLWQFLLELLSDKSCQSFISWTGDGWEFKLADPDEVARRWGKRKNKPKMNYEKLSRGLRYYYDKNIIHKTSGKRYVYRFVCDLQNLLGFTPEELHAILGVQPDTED
In short: as §1

SPDEF = target: T10, SPDEF (Homo sapiens, UniProt O95238 1-335)
T10 sequence: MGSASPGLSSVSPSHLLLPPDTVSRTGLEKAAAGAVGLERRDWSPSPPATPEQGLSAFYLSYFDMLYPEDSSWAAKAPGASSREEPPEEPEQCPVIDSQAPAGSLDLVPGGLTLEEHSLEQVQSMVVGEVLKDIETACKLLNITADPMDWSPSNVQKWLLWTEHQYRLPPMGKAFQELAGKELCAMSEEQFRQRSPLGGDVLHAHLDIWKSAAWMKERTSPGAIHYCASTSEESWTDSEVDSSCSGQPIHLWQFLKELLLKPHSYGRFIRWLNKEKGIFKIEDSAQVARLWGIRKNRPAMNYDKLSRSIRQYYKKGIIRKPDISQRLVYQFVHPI
In short: as §1

Chain of ETV5 (P41161 whole entry): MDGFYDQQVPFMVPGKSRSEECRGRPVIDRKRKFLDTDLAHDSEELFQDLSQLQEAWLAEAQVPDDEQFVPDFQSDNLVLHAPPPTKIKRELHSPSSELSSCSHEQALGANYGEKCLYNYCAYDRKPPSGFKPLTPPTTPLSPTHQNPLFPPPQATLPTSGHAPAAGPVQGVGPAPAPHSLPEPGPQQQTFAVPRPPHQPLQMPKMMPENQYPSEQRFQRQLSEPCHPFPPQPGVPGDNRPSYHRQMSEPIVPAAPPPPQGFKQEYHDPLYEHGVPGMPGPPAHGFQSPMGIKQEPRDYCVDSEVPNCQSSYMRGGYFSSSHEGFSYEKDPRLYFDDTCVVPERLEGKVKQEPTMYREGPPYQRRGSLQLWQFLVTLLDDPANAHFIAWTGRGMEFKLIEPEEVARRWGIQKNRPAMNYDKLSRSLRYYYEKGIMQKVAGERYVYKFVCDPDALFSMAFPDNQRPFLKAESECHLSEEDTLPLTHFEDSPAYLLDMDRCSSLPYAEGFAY
Chain of ETV1 (P50549 whole entry): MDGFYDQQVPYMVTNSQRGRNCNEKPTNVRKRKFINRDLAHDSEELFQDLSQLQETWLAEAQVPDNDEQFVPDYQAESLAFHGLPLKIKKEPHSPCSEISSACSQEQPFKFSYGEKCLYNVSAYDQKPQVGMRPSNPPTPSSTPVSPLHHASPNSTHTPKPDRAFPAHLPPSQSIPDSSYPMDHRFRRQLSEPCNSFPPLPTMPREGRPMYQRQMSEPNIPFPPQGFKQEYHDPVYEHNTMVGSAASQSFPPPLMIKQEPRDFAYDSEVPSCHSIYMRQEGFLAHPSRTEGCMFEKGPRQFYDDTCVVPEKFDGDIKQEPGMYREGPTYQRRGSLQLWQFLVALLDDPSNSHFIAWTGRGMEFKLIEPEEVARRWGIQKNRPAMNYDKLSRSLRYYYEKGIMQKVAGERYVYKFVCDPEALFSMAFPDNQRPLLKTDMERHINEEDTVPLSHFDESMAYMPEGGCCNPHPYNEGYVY

AGCCAC
binding signal (ELK1): 1.04 fold enrichment (6-mer frequency, TF over GST control) | binding signal (GABPA): 1.01 fold enrichment (6-mer frequency, TF over GST control) | binding signal (EHF): 1.05 fold enrichment (6-mer frequency, TF over GST control) | binding signal (ELK3): 1.11 fold enrichment (6-mer frequency, TF over GST control) | binding signal (FEV): 1.04 fold enrichment (6-mer frequency, TF over GST control) | binding signal (ETV5): 1.01 fold enrichment (6-mer frequency, TF over GST control) | binding signal (ELK4): 1.03 fold enrichment (6-mer frequency, TF over GST control) | binding signal (ELF3): 1.06 fold enrichment (6-mer frequency, TF over GST control) | binding signal (ETV1): 1.04 fold enrichment (6-mer frequency, TF over GST control) | binding signal (ERF): 1.01 fold enrichment (6-mer frequency, TF over GST control) | binding signal (ETS2): 1.05 fold enrichment (6-mer frequency, TF over GST control) | binding signal (SPDEF): 1.05 fold enrichment (6-mer frequency, TF over GST control)
